Where “and” joins values, the source holds several entries; their conditions need not be identical. Identical values can stand only once. Results filed as inconclusive are left out. Where a structure was tested more than once in an assay, its records may differ in their call. Calls of active or inactive are those of the source. The call rests on the fitted dose curve.
Potency means the concentration at half of the fitted maximal effect.

Cytochrome P450 1A2 (Homo sapiens), sequence (P05177 whole entry, looked up): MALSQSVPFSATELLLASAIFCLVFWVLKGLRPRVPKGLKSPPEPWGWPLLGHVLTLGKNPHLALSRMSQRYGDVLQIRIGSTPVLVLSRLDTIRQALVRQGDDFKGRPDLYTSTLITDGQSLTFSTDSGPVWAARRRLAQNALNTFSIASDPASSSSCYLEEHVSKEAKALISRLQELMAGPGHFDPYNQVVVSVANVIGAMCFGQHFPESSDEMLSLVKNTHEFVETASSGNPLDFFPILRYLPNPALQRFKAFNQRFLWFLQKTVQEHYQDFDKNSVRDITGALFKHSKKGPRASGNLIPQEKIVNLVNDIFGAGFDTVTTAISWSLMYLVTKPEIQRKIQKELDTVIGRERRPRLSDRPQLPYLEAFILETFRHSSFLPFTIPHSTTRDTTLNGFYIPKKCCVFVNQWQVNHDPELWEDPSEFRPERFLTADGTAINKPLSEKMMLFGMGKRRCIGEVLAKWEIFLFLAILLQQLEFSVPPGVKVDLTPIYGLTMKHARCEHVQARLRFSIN

This assay concerns the target Cytochrome P450 1A2 (Homo sapiens) (UniProt P05177). The experiment in a line: p450-cyp1a2 (AID 410).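 On activity change, negative = inhibition: -100% = full effect of reference inhibitor.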 Conditions: recombinant CYP1A2, luciferin-ME demethylation, luminescence; series mostly up to 57 µM; activity change, negative = inhibition: at the top concentration. The procedure: The P450 gene superfamily is involved in metabolism and the clearance of xenobiotics. This assay used human CYP1A2 to measure the demethylation of luciferin 6' methyl ether (Luciferin-ME; Promega-Glo) to luciferin. The luciferin is then measured by luminescence after the addition of a luciferase detection regeant. Luciferin-ME concentration in the assay was equal to its Km for CYP1A2.
NCGC Assay Protocol Summary:
Two uL of enzyme and substrate mix (final concentrations: 20nM CYP1A2, 100uM Luciferin-ME, 100mM KPO4) were dispensed into a white, solid bottom 1536-well microtiter plate. 23nL of compound was transferred by a pin tool. The plate was incubated at room temperature for 10 min. Two uL of an NADPH regeneration solution (Promega supplied reagent) was dispensed and the reaction was allowed to continue for 60 min at room temperature. Then the reaction was stopped by reconstituted detection reagent. After another 20 min of incubation the plate was read on the ViewLux (Perkin Elmer) at 60 sec exposure and 2x2 binning. This protocol was carried out with Promega-Glo reagents and further information can be found at http://www.promega.com/tbs/tb325/tb325.pdf. Data were normalized to the to AC100 inhibition (57 uM furafylline).
As for `N[C@H](CP(=O)(O)O)C(=O)O`, the “activity change, negative = inhibition” value is -7.8% (inactive). For `COc1ccn(C)c(=O)c1C#N`, the Potency entry was “inactive”. Take `CC1=C[C@@H]2c3cccc4[nH]cc(c34)C[C@H]2N(C)C1`: the Potency was 3.16 µM (active). Turning to `C[C@@H](C(=O)OC1C[C@H]2CC[C@@H](C1)N2C)c1ccc(Br)cc1` (stereo not given in full), the Potency was 39.8 µM (active). `CC(=O)N1CC[N+](C)(C)CC1`: the “activity change, negative = inhibition” value was -23.4% (inactive). Take `COc1ccc(-n2nc(C(F)(F)F)cc2-c2ccc(Cl)cc2)cc1`: the Potency was 0.501 µM (active).

As to `CN1CCN(C(=O)O[C@@H]2c3nccnc3C(=O)N2c2ccc(Cl)cn2)CC1`, the “activity change, negative = inhibition” value is 2.5% (inactive). On to `Fc1ccc(C(OCCN2CCN(C/C=C\c3ccccc3)CC2)c2ccc(F)cc2)cc1`, for which the Potency was 31.6 µM (active).

With `CS(=O)(=O)Nc1ccc(Cc2noc(-c3ccc4[nH]cc(CCN)c4c3)n2)cc1`, the Potency was 0.0316 µM (active). Take `O=C1/C(=C\c2ccccc2)C[C@@]2(O)[C@H]3Cc4ccc(O)c5c4[C@@]2(CCN3CC2CC2)[C@@H]1O5`: the Potency was 31.6 µM (active). As for `CN(C(=O)Cc1ccc(Cl)c(Cl)c1)[C@H](CN1CCCC1)c1ccccc1`, the Potency was 31.6 µM (active).

As for `CN(C(=O)Cc1ccccc1)[C@H](CN1CCCC1)c1ccccc1`, the “activity change, negative = inhibition” value is -22.3% (inactive). Turning to `CCCOc1ccc2[nH]cc(C3=CCNCC3)c2n1`, the Potency is 0.126 µM (active). The same measure, in the same setting: the result for `C[C@@H](N)Cn1ccc2cc(F)c(Cl)cc21` reads 0.0501 µM (active). For `CC(C)[C@@]1(NC(=O)[C@@H]2C[C@H]3c4cccc5[nH]cc(c45)C[C@@H]3N(C)C2)O[C@@]2(O)[C@H]3CCCN3C(=O)[C@H](Cc3ccccc3)N2C1=O`, the “activity change, negative = inhibition” value was -4.5% (inactive). Take `CCC[C@@H]1CC2=CC(=O)CC[C@]2(C)[C@@H]2CC[C@@]3(C)[C@H](CC[C@]3(O)CCC(=O)O)[C@H]12`: the “activity change, negative = inhibition” value is -1.1% (inactive). For the compound `C[C@@H](Cc1ccc(OCC(=O)O)cc1)NC[C@H](O)c1cccc(Cl)c1`, the “activity change, negative = inhibition” value is -5% (inactive).

Regarding `NC[C@H](CS(=O)(=O)O)c1ccc(Cl)cc1`, the “activity change, negative = inhibition” value is -14.4% (inactive). On to `Cn1cc(C(=O)C(=O)N[C@H]2CN3CCC2CC3)c2ccccc21`, for which the Potency is 15.8 µM (active). In the case of `CNCC/C=C\c1cccnc1`, the “activity change, negative = inhibition” value is -18.5% (inactive). For the compound `N[C@H](CCCCCP(=O)(O)O)C(=O)O`, the Potency entry was “inactive”. As to `N[C@H](C(=O)O)c1cc(=O)[nH]o1`, the Potency entry was “inactive”.

As to `Cc1o[nH]c(=O)c1C[C@@H](N)C(=O)O`, the “activity change, negative = inhibition” value was -5.8% (inactive). Same read-out and setting: the result for `CCOC(=O)c1ncn2c1[C@H]1CCCN1C(=O)c1cc(OC)ccc1-2` reads -5.1% (inactive).

For `CCN(CC)CCO[C@H]1CC[C@@]2(C)C(=CC[C@@H]3[C@H]2CC[C@]2(C)C(=O)CC[C@H]32)C1`, the “activity change, negative = inhibition” value was -19.9% (inactive).

Consider `CC[C@]1(C2=NCCN2)Cc2ccccc2O1`, for which the “activity change, negative = inhibition” value is -6% (inactive). As for `N[C@@]1(C(=O)O)CC[C@H](C(=O)O)C1`, the Potency entry was “inactive”. Take `c1cncc([C@@H]2CCCCN2)c1`: the Potency was 5.01 µM (active) and inactive. Regarding `C=CCN1CC[C@@]23c4c5ccc(O)c4O[C@H]2/C(=N\N=C2/CC[C@@]4(O)[C@H]6Cc7ccc(O)c8c7[C@@]4(CCN6CC=C)[C@@H]2O8)CC[C@]3(O)[C@@H]1C5`, the Potency entry was “inactive”. With `COc1ccc2[nH]cc(C3=CCNCC3)c2c1`, the Potency is 0.251 µM (active). Same read-out and setting: the result for `CCCCCCCCCOc1ccc2[nH]cc(CCN)c2c1` reads 0.0398 µM (active). For the compound `CN1[C@@H]2CC[C@H]1CC(O[C@@H](c1ccccc1)c1ccc(Cl)cc1)C2` (stereo not given in full), the “activity change, negative = inhibition” value was -6.5% (inactive). For the compound `CN1CCN(c2ccc3ccccc3n2)CC1`, the Potency was 10 µM (active) and 3.16 µM (active). For the compound `CN(C(=O)Cc1ccc(Cl)c(Cl)c1)[C@@H](CN1CCCC1)c1cccc(OCC(=O)O)c1`, the “activity change, negative = inhibition” value was 2.9% (inactive). On the same count and under the same terms, the result for `CN(C)Cc1c[nH]c2ccccc12` reads -20.8% [at 25.6 µM] (inactive). Turning to `Oc1ccc2c3c1O[C@H]1c4c(c5ccccc5n4Cc4ccccc4)C[C@]4(O)[C@H](C2)N(CC2CC2)CC[C@@]314`, the Potency was 31.6 µM (active). With `C/C(O)=C(/C#N)C(=O)Nc1cc(Br)ccc1Br`, the Potency was 5.01 µM (active) and 2.51 µM (active). Consider `COc1cccc2c1cc([N+](=O)[O-])c1c(C(=O)O)cc3c(c12)OCO3`, for which the Potency was 31.6 µM (active). Take `COc1cc(CCN)ccc1O`: the “activity change, negative = inhibition” value was -19.4% (inactive). Regarding `C=CCN1CCC2(C)c3cc(O)ccc3C[C@H]1[C@H]2C`, the Potency entry is “inactive and 31.6 µM (active)”.

The values above are taken from PubChem BioAssay (NCATS).
